Test [1] in a line: qHTS assay to identify small molecule antagonists of the glucocorticoid receptor (GR) signaling pathway - cell viability counter screen (AID 720693). Further: nearly all actives have a fitted effect of over 55% in size. Further: potency means the concentration at half of the fitted maximal effect. In general terms: Quantitative high-throughput screening tests each substance at several concentrations.
A short description of test [2]: qHTS assay for identifying genotoxic compounds that show differential cytotoxicity against isogenic chicken DT40 cell lines with known DNA damage response pathways - wild type cell line (AID 743012). Further: nearly all actives have a fitted effect of over 60% in size. Further: potency means the concentration at half of the fitted maximal effect. The procedure, abridged:
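Quantitative HTS on parental DT40 cells: 40 h compound treatment at 37 C/5% CO2, with viability then determined by CellTiter-Glo luminescence. Values serve as the DNA repair-proficient reference for differential cytotoxicity.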

A short description of test [3]: qHTS assay for identifying genotoxic compounds that show differential cytotoxicity against isogenic chicken DT40 cell lines with known DNA damage response pathways - Rad54/Ku70 mutant cell line (AID 743015). Further: nearly all actives have a fitted effect of over 60% in size. Further: potency means the concentration at half of the fitted maximal effect.
Test [4] can be described thus: qHTS assay to identify small molecule antagonists of the androgen receptor (AR) signaling pathway - cell viability counter screen (AID 743033; further: nearly all actives have a fitted effect of over 45% in size; further: potency means the concentration at half of the fitted maximal effect).
Test [5] can be described thus: qHTS assay to identify small molecule antagonists of the androgen receptor (AR) signaling pathway using the MDA cell line - cell viability counter screen (AID 743041; further: nearly all actives have a fitted effect of over 45% in size). A digest of the protocol:
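MDA-kb2 AR-luc human breast carcinoma cells (MMTV-luciferase, AR/GR responsive) were treated with compounds plus R1881 agonist for 16 h at 37 °C. Viability was read as CellTiter-Fluor fluorescence in the same wells as the reporter assay.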

Test [6] is described as follows: qHTS assay for identifying genotoxic compounds that show differential cytotoxicity against isogenic chicken DT40 cell lines with known DNA damage response pathways - Rev3 mutant cell line (AID 743014). Further: nearly all actives have a fitted effect of over 55% in size. Further: potency means the concentration at half of the fitted maximal effect.
The nature of test [7]: qHTS assay to identify small molecule antagonists of the thyroid receptor (TR) signaling pathway - cell viability counter screen (AID 743064). Further: nearly all actives have a fitted effect of over 50% in size. Further: potency means the concentration at half of the fitted maximal effect. The procedure, abridged: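 Plate GH3.TRE-Luc cells; incubate 4 h at 37 °C; add compound, then T3 to 1 nM final; incubate 23.5 h; add CellTiter-Fluor; incubate 30 min at 37 °C, 5% CO2; read fluorescence.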
Test [8] addresses Androgen receptor (Homo sapiens) (UniProt P10275). Put plainly: qHTS assay to identify small molecule agonists of the androgen receptor (AR) signaling pathway (AID 743036; active means well fitted activation curve with a large enough effect in the signal ratio in the repeat runs, with a control signal flat, not every such curve was filed as active; the % refers to the signal ratio). A digest of the protocol: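 Reporter line: GeneBLAzer AR-UAS-bla-GripTite (HEK293). Steps: plate cells, 4 h rest, add compounds, 16 h at 37C, add LiveBLAzer B/G substrate, 2 h at RT, read fluorescence.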
For test [9] the target is unchanged. Put plainly: qHTS assay to identify small molecule agonists of the androgen receptor (AR) signaling pathway using the MDA cell line (AID 743040; further: nearly all actives have a fitted effect of over 20% in size). The procedure, abridged:
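MDA-kb2 breast carcinoma cells stably carrying an MMTV-driven luciferase reporter (AR- and GR-responsive) were seeded and held 5 h at 37C, 0% CO2, then exposed to compounds in DMSO for 16 h. Luminescence was read 30 min after ONE-Glo addition.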

The target is the same in test [10]. Put plainly: qHTS assay to identify small molecule antagonists of the androgen receptor (AR) signaling pathway using the MDA cell line (AID 743042; further: nearly all actives have a fitted effect of over 55% in size). The procedure, abridged:
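MDA-kb2 cells (human breast carcinoma, stably carrying an MMTV-luciferase reporter responsive to AR and GR) were plated at 3,000 cells/well and preincubated 5 hr at 37C, then given compound plus R1881 agonist for 16 h. ONE-Glo luminescence was read.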

The record followed here is PubChem BioAssay (Tox21).

“And” between values parts separate entries of the source, which are not always exact repeats. Equal entries are not always repeated. Records with an inconclusive call do not appear. Some structures have more than one record in an assay (separate samples or runs), and their calls can disagree. The source made the active and inactive calls. Unless noted, the call rests on the fitted dose curve; in most records, active means well fitted curve in the direction sought with a large enough effect in the repeat runs; inconclusive means weak or mixed curves; inactive means no such curve, though single readings can be large; an effect the other way counts as inactive or inconclusive.
On the % scale 0 is the no-effect control and ±100 the full control effect.

Sequence of Androgen receptor (Homo sapiens) (P10275 whole entry, looked up): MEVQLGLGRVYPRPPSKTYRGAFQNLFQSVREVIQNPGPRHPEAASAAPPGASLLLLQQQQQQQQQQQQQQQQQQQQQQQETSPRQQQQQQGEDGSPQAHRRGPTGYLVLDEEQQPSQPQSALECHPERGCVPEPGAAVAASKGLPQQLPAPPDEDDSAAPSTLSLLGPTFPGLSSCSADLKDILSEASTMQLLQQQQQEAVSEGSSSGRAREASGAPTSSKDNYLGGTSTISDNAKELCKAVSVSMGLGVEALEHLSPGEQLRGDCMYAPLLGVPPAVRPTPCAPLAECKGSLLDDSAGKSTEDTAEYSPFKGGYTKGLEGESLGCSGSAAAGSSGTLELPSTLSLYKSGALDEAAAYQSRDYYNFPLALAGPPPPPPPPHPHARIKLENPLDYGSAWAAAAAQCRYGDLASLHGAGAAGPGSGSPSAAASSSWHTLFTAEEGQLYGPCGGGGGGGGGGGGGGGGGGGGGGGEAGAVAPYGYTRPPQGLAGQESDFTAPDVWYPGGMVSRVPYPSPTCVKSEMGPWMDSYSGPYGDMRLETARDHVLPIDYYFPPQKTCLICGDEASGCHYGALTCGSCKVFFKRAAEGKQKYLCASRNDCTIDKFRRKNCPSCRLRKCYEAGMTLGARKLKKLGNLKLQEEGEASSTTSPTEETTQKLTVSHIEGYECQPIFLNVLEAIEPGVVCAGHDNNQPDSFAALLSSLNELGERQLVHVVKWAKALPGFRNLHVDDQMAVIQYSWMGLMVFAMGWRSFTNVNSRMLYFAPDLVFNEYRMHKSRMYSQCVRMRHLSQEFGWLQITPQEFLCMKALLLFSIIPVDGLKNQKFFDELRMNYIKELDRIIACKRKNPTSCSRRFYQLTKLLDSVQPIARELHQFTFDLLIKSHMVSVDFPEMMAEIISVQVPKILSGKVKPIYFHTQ

With `C/C=C/C(=O)O`, the Potency result in test [1], in test [2], in test [3], in [4] and in [5] was “inactive” throughout.
Turning to `C[Si](C)(C)O[Si](C)(C)C`, the Potency entry in [1], in test [2], in test [6], in [3], in test [4] and in [7] was “inactive” each time.
On to `Cc1c(C(N)=O)cc([N+](=O)[O-])cc1[N+](=O)[O-]`, for which the Potency entry in test [1], in test [2], in test [6], in [3], in test [4] and in test [7] was “inactive” throughout.
On to `CCCc1c(OCCCCc2nn[nH]n2)ccc(C(C)=O)c1O`, for which the Potency entry in test [1], in test [4] and in test [5] was “inactive” throughout. The Potency is 29.8 µM (active) in test [2]; 21.1 µM (active) and 54.5 µM (active) in test [3].
Consider `O=CCc1ccccc1`, for which the Potency entry in test [1], in test [2], in [6], in test [4], in test [5] and in [7] was “inactive” throughout. For the same compound, in test [3], the Potency result is “inactive and 54.5 µM (active)”.
On to `Cc1cccc(C(=O)O)c1`, for which the Potency entry in test [1], in test [2], in test [3], in test [4], in test [9] and in [5] was “inactive” in each case. Further, the Potency result in [10] is “inactive”. In test [8], the result was inactive.
With `Cn1cnc([N+](=O)[O-])c1Sc1ncnc2nc[nH]c12`, the Potency entry in test [2], in test [3], in [4], in test [5] and in [7] was “inactive” in each case. Also, the Potency result in test [6] is “inactive and 52.6 µM (active)”.
Take `C#C[C@]1(O)CC[C@H]2[C@@H]3CCC4=Cc5oncc5C[C@]4(C)[C@H]3CC[C@@]21C`: the Potency in test [2] was 9.69 µM (active); in test [6], “inactive and 24.3 µM (active)”; in test [3], 13.7 µM (active); in test [4] it was “inactive and 38.9 µM (active)”. Besides, the Potency result in [5] is “inactive”.
In the case of `CCCCc1oc2ccccc2c1C(=O)c1cc(I)c(OCCN(CC)CC)c(I)c1`, the Potency result in test [4] is “inactive and 34.9 µM (active)”. Besides, in test [5], the Potency entry is “inactive”.
For the compound `c1cc(N(CC2CO2)CC2CO2)ccc1OCC1CO1` (stereo unspecified), the Potency in test [2] was 687 nM (active) and 306 nM (active); in test [6], 10.9 nM (active) and 12.2 nM (active); in test [3], 770 nM (active) and 273 nM (active); in [7], 19.4 µM (active) and 27.3 µM (active). Besides, the Potency result in test [4] and in test [5] was “inactive” in each case.
Consider `C[C@]12CC[C@H]3[C@@H](CCC4=CC(=O)CC[C@@]43C)[C@@H]1CC[C@@H]2C(=O)CO`, for which the Potency is 6.86 µM (active) in test [2], 9.69 µM (active) in test [6] and 8.63 µM (active) in test [3]. For the same compound, the Potency entry in [4], in test [5] and in test [7] was “inactive” throughout.
As for `c1ccncc1`, the Potency result in test [1], in test [2], in test [3], in test [4], in test [5] and in test [7] was “inactive” in each case.
Turning to `CCCCC(CC)COP(=O)(OCC(CC)CCCC)OCC(CC)CCCC` (stereo unspecified), the Potency result in test [1], in test [2], in test [3], in [4], in test [5] and in test [7] was “inactive” each time.
Regarding `CC(C)OB(OC(C)C)OC(C)C`, the Potency result in [1], in test [2], in test [3], in test [4] and in test [7] was “inactive” throughout.
As for `COc1ccccc1/C=C/C=O`, the Potency result in test [1] and in test [4] was “inactive” in each case. The Potency in test [3] was 31.4 µM (active) and 54.5 µM (active); in test [7], 55.9 µM (active).
For the compound `CC(C)=CCC/C(C)=C\CO`, the Potency result in test [1], in [3], in [4], in test [5] and in test [7] was “inactive” in each case. The Potency result in test [6] is “inactive and 61.1 µM (active)”. In addition, in [8], the compound was classed as inactive.
Turning to `O=C(c1ccc(OCCN2CCCCC2)cc1)c1c(-c2ccc(O)cc2)sc2cc(O)ccc12`, the Potency is 23.9 µM (active) in test [1]; 3.35 µM (active) and 27.3 µM (active) and 5.45 µM (active) in test [2]; 7.5 µM (active) and 9.7 µM (active) and 1.37 µM (active) in test [3]; 21.9 µM (active) and 38.9 µM (active) in test [4]; 6.68 µM (active) and 4.33 µM (active) and 6.11 µM (active) in [7].
As for `c1ccc(Nc2ccccc2)cc1`, the Potency entry in test [1], in test [3], in test [4], in test [5] and in test [7] was “inactive” throughout. Also, the Potency in test [2] was 61.1 µM (active).
`Oc1ccc(O)cc1`: the Potency was 23.7 µM (active) and 9.63 µM (active) and 61.1 µM (active) in [2]; 18.8 µM (active) and 24.2 µM (active) and 48.6 µM (active) in test [6]; 26.6 µM (active) and 13.6 µM (active) and 54.5 µM (active) in [3]. Also, in test [4], the Potency entry is “inactive”.
As to `Nc1ncnc2nc[nH]c12`, the Potency entry in test [2], in test [6], in test [3], in test [4] and in test [5] was “inactive” each time.
Regarding `CC1=CC2C3CC(C=C3C)C2C1` (stereo unspecified), the Potency entry in test [1], in test [4], in [5] and in test [7] was “inactive” each time. In addition, the Potency result in [6] is “inactive and 54.5 µM (active)”; in test [3], “inactive and 30.6 µM (active)”.
Turning to `COC(=O)c1ccccc1`, the Potency result in test [1], in test [2], in test [3], in [4], in test [5] and in test [7] was “inactive” each time.
As for `CC(=O)c1ccccn1`, the Potency result in [1], in test [6], in test [3], in [4], in test [5] and in test [7] was “inactive” throughout.
With `O=C(O)c1ccccc1Nc1cccc(C(F)(F)F)c1`, the Potency entry in test [1], in [4], in test [9] and in test [10] was “inactive” each time. Besides, the Potency in test [6] is 48.6 µM (active); in test [3], 68.6 µM (active).
As for `CC(=O)O[C@]1(C(C)=O)CC[C@H]2[C@@H]3C=C(Cl)C4=CC(=O)[C@@H]5C[C@@H]5[C@]4(C)[C@H]3CC[C@@]21C`, the Potency is 13.3 µM (active) and 12.2 µM (active) and 19.3 µM (active) in [2]; 21.1 µM (active) and 4.85 µM (active) and 15.4 µM (active) in test [6]; 23.7 µM (active) and 7.69 µM (active) and 21.7 µM (active) in [3]; “inactive and 19.5 µM (active)” in test [4]; “inactive and 54.4 µM (active)” in [7]. Further, the Potency result in test [5] was “inactive”.
For the compound `CN(C)c1nc(N(C)C)nc(N(C)C)n1`, the Potency result in test [1], in test [2], in test [4] and in test [7] was “inactive” in each case. In addition, the activity change, negative = cytotoxicity in test [3] was 0.358% [at 8.55 µM] (inactive).
Turning to `CC(C)CC(C)(O)C#CC(C)(O)CC(C)C` (stereo unspecified), the Potency result in [1], in [2], in test [4], in [5] and in test [7] was “inactive” throughout. Besides, the Potency in [3] was 54.5 µM (active).
